# According to PubChem BioAssay AID1724 (National Center for Advancing Translational Sciences (NCATS), 2009):
# Inconclusive results are not listed. Values without a mark were called inactive. Activity calls are given as the source filed them. The call rests on the fitted dose curve; in most records, active means well fitted inhibition curve with a large enough effect; inconclusive means small, poorly fitted or top-dose-only effect, or effect the other way; inactive means no such curve, though single readings can be large or run the other way.
# Assay: Confirmation Concentration-Response Assay for Inhibitors of the ERK Signaling Pathway using a Homogeneous Screening Assay
# Conditions: HEK293 cells, hormone-stimulated phospho-ERK AlphaScreen; series mostly up to 40.9 µM; activity change, negative = inhibition: at the top concentration
# Description: qHTS Assay for Inhibitors of the ERK Signaling Pathway using a Homogeneous Screening Assay
# NIH Chemical Genomics Center [NCGC]
# NIH Molecular Libraries Screening Centers Network [MLSCN]
# Assay Submitter (PI): Dr. Wei Zheng, NCGC/NIH
# The Ras/extracellular-signal-regulated kinase (ERK) mitogen activated protein (MAP) kinase signaling pathway (ERK1/2 cascade) plays is a key role in transmitting signals from the cell surface to the nucleus (Nishida and Gotoh 1993; Chang and Karin, 2001). The cascade is initiated by the small G-protein Ras, which recruits Raf […], where activation occurs. Alternatively, this pathway can be activated by elevating intracellular cAMP.
# Activation of the ERK pathway is essential in increased cell division and cell survival. Sustained and constitutive activation of the ERK pathway, however, has been linked to uncontrolled cell proliferation, increased cell survival, and tumor progression. Thus, the ERK has been as an attractive target for cancer chemotherapy in the past few years (Sebolt-Leopold and Herrera, 2004). Given its physiological and pathological importance, assessment of ERK phosphorylation has been broadly performed in both basic research and drug discovery. Most assays for the measurement of ERK phosphorylation use the antibody-based detection methods, such as western blot and ELISA. These assays require multiple reagent additions with cell wash steps and are not suitable for high-throughput screening.
# The current cell-based ERK phosphorylation assay was performed using AlphaScreen platform. […]
# HEK293 cells stably expressing type-1 vasopressin receptor (V1b) were maintained in DMEM medium (Invitrogen, Carlsbad, CA) at 37C under a humidified atmosphere containing 5% CO2 and 95% air. […] The ERK phosphorylation in cells was determined using an AlphaScreen assay kit provided by PerkinElmer. […] AC50 values were determined from concentration-response data modeled with the standard Hill equation. […]
# (10) Detect the assay plate in an EnVision plate reader (PerkinElmer) using the AlphaScreen detection mode. […]
Compound,"activity change, negative = inhibition [%]",Potency
O=C1NC(=O)C(=Cc2ccccc2Oc2ccc(F)cc2)C(=O)N1,2.48,–
N#Cc1c(Cl)c(Cl)c(Cl)c(C#N)c1Cl,–,2240 nM (active)
CC1=CC(=O)c2c(O)cccc2C1=O,-128,–
